Laboratory results reported in publication PMC4336329 (PLoS ONE, 2015).
About 14,000 (4.5%) of roughly 310,000 compounds showed an effect of 50% or more. The effect is printed as a negative number. Many of the other results were omitted from the sample, so strong results are more common in it than they were.

Target: human ether-à-go-go-related gene (hERG) potassium channel (human, UniProt Q12809)
Experiment: primary screen, population patch clamp on CHO cells stably expressing hERG; higher = less effect of the substance
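Further: peak tail current of the secondary pulse compared with the same well before compound.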

human ether-à-go-go-related gene (hERG) potassium channel, sequence (Q12809 whole entry, looked up): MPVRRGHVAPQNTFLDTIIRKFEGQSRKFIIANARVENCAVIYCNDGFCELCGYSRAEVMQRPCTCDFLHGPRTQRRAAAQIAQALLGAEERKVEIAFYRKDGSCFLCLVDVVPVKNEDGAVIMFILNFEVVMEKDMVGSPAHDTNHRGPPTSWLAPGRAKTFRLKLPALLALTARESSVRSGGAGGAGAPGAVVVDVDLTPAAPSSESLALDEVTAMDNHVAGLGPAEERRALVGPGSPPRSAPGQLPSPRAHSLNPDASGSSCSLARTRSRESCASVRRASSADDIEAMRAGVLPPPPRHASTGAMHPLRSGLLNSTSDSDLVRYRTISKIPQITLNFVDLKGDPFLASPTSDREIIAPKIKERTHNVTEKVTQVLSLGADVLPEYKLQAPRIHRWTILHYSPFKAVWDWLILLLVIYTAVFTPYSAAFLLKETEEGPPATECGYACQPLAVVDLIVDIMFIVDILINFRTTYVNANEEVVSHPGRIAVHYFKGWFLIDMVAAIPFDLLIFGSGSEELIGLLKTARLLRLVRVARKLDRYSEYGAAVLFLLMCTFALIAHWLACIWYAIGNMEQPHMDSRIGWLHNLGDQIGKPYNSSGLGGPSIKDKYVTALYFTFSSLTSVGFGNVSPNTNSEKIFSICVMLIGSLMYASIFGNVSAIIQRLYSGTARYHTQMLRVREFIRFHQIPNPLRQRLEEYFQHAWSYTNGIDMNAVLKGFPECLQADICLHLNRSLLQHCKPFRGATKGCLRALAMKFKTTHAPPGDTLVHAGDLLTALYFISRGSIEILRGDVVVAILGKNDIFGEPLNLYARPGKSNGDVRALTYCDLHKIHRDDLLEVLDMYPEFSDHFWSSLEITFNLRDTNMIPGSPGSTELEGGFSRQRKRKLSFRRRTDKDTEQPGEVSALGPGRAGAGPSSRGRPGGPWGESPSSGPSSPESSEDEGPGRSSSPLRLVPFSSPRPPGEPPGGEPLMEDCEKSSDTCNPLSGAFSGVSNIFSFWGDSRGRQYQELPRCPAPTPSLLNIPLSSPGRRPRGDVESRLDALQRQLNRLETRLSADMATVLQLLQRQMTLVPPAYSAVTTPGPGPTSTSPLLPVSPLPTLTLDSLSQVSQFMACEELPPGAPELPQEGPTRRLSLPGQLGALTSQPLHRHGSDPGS

Row | SMILES | hERG current change (%, negative = inhibition) at 10uM
1 | COCCN1C(=O)CS/C1=C(/C#N)C(=O)NCc1ccco1 | -7.92%
2 | CCN1CCN(C(=O)Cc2c(C)n(C(=O)c3ccc(Cl)cc3)c3ccc(OC)cc23)CC1.Cl | -38.6%
3 | N#CCSc1ccccc1NC(=O)COc1ccc(-c2nnco2)cc1 | -66.3%
4 | O=C(CC1C(=O)NCCN1C(=S)Nc1ccccc1)Nc1ccc2c(c1)OCCO2 (centres unmarked) | -15.2%
5 | COc1ccc(/C=N/NC(=O)c2cc(-c3ccccc3OC(C)C)nc3ccccc23)cc1CN1CCOCC1 | -4.54%
6 | CCCCn1cnc2cc(NCc3ccncc3)ccc21 | -1.31%
7 | O=C(Cn1nc(-c2ccccc2F)ccc1=O)NCc1ccc2c(c1)OCO2 | -36.9%
8 | COc1ccc(N2CC(C(=O)Nc3nc(-c4ccccc4)c(C(C)=O)s3)CC2=O)c(OC)c1 (centres unmarked) | -0.242%
9 | Cn1ncc([N+](=O)[O-])c1C(=O)Nc1ccn(Cc2ccccc2F)n1 | -9.33%
10 | CC(C)(C)C(=O)NCCCc1nc2ccccc2n1CCCOc1ccc(Cl)cc1 | -57.2%
11 | O/N=C\c1ccccc1Oc1ccc(F)cc1 | 12.8%
12 | O=[N+]([O-])c1ccc(Cl)c(S(=O)(=O)/N=C(/c2ccccc2)N2CCOCC2)c1 | 3.91%
13 | CCN(Cc1ccc(NC(C)=O)cc1)CC1CCCN(CCc2cccc(F)c2)C1 (centres unmarked) | -24.4%
14 | Cl.O=C(NCCN1CCN(c2ccccc2)CC1)c1cccc(Cl)c1 | -54.2%
15 | CN1CCN(CCCCOc2ccc(F)cc2)CC1 | 0.265%
16 | N#Cc1ccccc1OCC(=O)Nc1c(C(=O)C2CC2)oc2ccccc12 | 2.52%
17 | CC(C)CN=Cc1c(O)c([N+](=O)[O-])cc2oc3c(c12)CCCC3 | 0.113%
18 | CCC(C)N(C)C1CCN(C(=S)Nc2cccc(SC)c2)CC1 (centres unmarked) | -45.8%
19 | COc1ccc(OC)c(NC(=O)CN2CCC(C(=O)c3ccc(C)cc3)CC2)c1 | -17.7%
20 | Cc1ccccc1OCC(=O)OCC(=O)Nc1cc(C(F)(F)F)ccc1N1CCOCC1 | 12.9%
21 | CCOC(=O)C1C(c2ccc(O)c(OCC)c2)NC(=S)NC1(O)C(F)(F)F (centres unmarked) | -12.5%
22 | CCN(CC(=O)NC(=O)NCc1ccccc1)Cc1ccccc1 | -20.6%
23 | O=C(c1ccc([N+](=O)[O-])s1)N1CCN(c2ccccn2)CC1 | -20.4%
24 | Nc1nc(SCC(=O)NCCCN2CCOCC2)nc2sc3c(c12)CCC3 | -9.2%
25 | CC1CN(c2ccc([N+](=O)[O-])cc2C(=O)N2CCOCC2)CC(C)N1 (centres unmarked) | -9.17%
26 | CN1CCN(C(N)=NC(=O)c2ccccc2)CC1 | 6.76%
27 | CCCn1nc2cc(C(=O)NCc3ccc(OC(F)(F)F)cc3)ccc2c1OCC | 14.3%

Row | SMILES | hERG current change (%, negative = inhibition) at 10uM
28 | O=C1OC(CO)CN1Cc1ccccc1 (centres unmarked) | 12.3%
29 | Cc1noc(C)c1C(=O)NC(C)C1CCCO1 (centres unmarked) | 3.08%
30 | COc1ccc(C(=O)NC(=S)NCc2cccnc2)cc1Cl | -1.7%
31 | COc1ccc(NC(=O)C2Cc3ccccc3O/C2=N\O)cc1 (centres unmarked) | 13.8%
32 | C=CCn1c(SCC(=O)Nc2c(C)n(C)n(-c3ccccc3)c2=O)nc2scc(-c3ccccc3)c2c1=O | -56%
33 | O=C(Nc1nnc(-c2ccc(Cl)cc2)o1)c1ccc(N2C(=O)CCC2=O)cc1 | 12.9%
34 | O=C(O)CC(NS(=O)(=O)c1cccc2nsnc12)c1ccc(F)cc1 (centres unmarked) | -17.2%
35 | CC(C)[C@H](NC(=O)c1ccc(F)cc1)C(=O)N(C)Cc1cccs1 | -13.8%
36 | CN=C1S/C(=C\c2ccc(OCC(=O)OC)c(OC)c2)C(=O)N1C | 12.6%
37 | OCC1(Cc2cccc(F)c2)CCN(Cc2cccc3nccnc23)CC1 | -59.8%
38 | COc1cccc(-c2cc(C(=O)NCCCn3ccnc3)c3ccccc3n2)c1 | -71.8%
39 | COc1ccccc1NS(=O)(=O)c1cccc(C(=O)NN)c1 | -5.56%
40 | O=[N+]([O-])c1ccc(CN2CCN(c3ccc([N+](=O)[O-])cc3)CC2)cc1 | -74.1%
41 | OCC1(Cc2ccccc2)CCN(CCCC2CCCC2)CC1 | -76.8%
42 | O=C(Oc1c(Br)cc([N+](=O)[O-])cc1Br)c1cccnc1 | 16.7%
43 | NC(=O)CC(NC(=O)Cc1ccc(Br)cc1)c1ccc(N2CCN(c3ccccn3)CC2)c([N+](=O)[O-])c1 (centres unmarked) | 17.2%
44 | Cc1ccc(S(=O)(=O)N2CCCC2)cc1C(=O)N1CCN(Cc2ccccc2)CC1 | -8.29%
45 | CCN(Cc1ccncc1)C(=O)c1ccc(C)o1 | -0.494%
46 | CCN(CC)CCCn1c2c(c(SCC(=O)Nc3ccc(C)c(F)c3)nc1=O)CCC2 | -64.5%
47 | Cc1oc2cc(Br)c(O)c(Br)c2c1-c1ccccc1 | -13.5%
48 | NNC(=O)c1n[nH]c2c1CC(C1CCCCC1)CC2 (centres unmarked) | 10.8%
49 | Cc1ccc(CN2C3=NC(=O)CN3c3ccccc32)cc1 | -5.41%
50 | CCn1c(=S)sc2c(=O)n(CC(=O)Nc3cccc(Cl)c3)c(C)nc21 | 6.27%
51 | CCN(CC)CCNc1nc(SC)nc2sc3c(c12)CCN(C)C3 | -6.12%
52 | CC(C)Sc1nc2ccccc2n2cnnc12 | -6.25%
53 | CCN(CC)CCOc1nnc(-c2ccc(C)cc2)c2ccccc12 | -67.7%
